High-throughput results deposited in PubChem BioAssay by several laboratories.
GIRK2 act – activators of NPY4-receptor-primed GIRK2 channels, summary, cell-based, HEK293, thallium flux; HEK293 GIRK2/NPY4 cells, thallium flux fluorescence; activation (% efficacy), % for hits at 37.5 µM; 34,000 tested, under 10 active; G protein-activated inward rectifier potassium channel 2 (Homo sapiens), P48051;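 active = primary screen hit, no activity in plain HEK293 cells, and in GIRK2-only cells above 5% efficacy rising with concentration; inactive = the rest, including fluorescent compounds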;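 note: efficacy is normalized control-subtracted fluorescence 15 s after thallium addition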
Target sequence (P48051 whole entry, looked up): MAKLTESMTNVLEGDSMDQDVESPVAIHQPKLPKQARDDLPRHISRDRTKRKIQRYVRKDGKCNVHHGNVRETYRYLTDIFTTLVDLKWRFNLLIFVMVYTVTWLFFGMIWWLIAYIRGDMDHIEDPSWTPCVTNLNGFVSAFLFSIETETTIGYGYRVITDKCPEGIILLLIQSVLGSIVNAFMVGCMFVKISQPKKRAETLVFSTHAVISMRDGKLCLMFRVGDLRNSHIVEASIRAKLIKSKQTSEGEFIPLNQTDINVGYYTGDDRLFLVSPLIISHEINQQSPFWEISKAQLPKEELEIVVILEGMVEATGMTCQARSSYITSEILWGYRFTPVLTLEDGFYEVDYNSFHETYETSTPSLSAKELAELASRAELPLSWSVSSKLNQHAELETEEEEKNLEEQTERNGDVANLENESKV
AMPAR-TARP mod – modulators of GluA2-stargazin AMPA receptor complexes, primary screen, cell-based, membrane potential dye; HEK293 GluA2+stargazin, membrane potential dye (FDSS), glutamate EC50; hits were called plate by plate, in both directions; 40,000 compounds, 3.5% hits; calls only at 30 µM; AID 1259245, 2017;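 active = any of four per-well response measures lying three or more SD from its plate-wide compound average, in either direction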
Large screens that a line does not name were inactive. The entries come from a sample that favours hits as a whole.

COc1ccc(C)cc1S(=O)(=O)NCCNc1ccc(Nc2cccc(C)n2)nn1	none (no result: AMPAR-TARP mod)
O=C(CN1N=NC2C(=O)N(c3ccc(Br)cc3)C(=O)C21)Nc1ccc(Cl)cc1 (configuration not stated)	none
O=C(CCCS(=O)(=O)c1ccccc1)Nc1ccccc1Oc1ccccc1	none
CCC(O)c1nc2ccccc2n1CCOc1ccccc1 (configuration not stated)	AMPAR-TARP mod active (no result: GIRK2 act)
O=C(Nc1ccc(Cl)c(Cl)c1)Nc1ccc2cn[nH]c2c1	none
O=C(c1ccc(F)cc1F)N1CCN(c2nccn2-c2cccc(Cl)c2)CC1	none
Cn1c(=O)c2ccc(C(=O)NC3CCCCC3)cc2n2c(SCC(N)=O)nnc12	AMPAR-TARP mod active
COc1ccccc1N1CCN(S(=O)(=O)c2ccc(F)c(C(=O)Nc3ccc(Cl)cc3)c2)CC1	AMPAR-TARP mod active (no result: GIRK2 act)
Cc1ccc(N2CCN(CC(=O)Nc3cc(Cl)ccc3Cl)CC2)c(C)c1	none (no result: GIRK2 act)
CCCCOc1ccc(C(=O)Nc2ccc3c(C)c(C)c(=O)[nH]c3c2)cc1	none (no result: AMPAR-TARP mod)
CS(=O)(=O)Nc1ccccc1C1=NN(C(=O)CCC(=O)O)C(c2ccco2)C1 (configuration not stated)	none
O=C(Nc1ccc2c(c1)CN(C(=O)C1CC1)CC2)c1ccsc1	none
COc1cc(/C=C/C(=O)Nc2nncs2)cc(OC)c1OC	AMPAR-TARP mod active
O=C(NCC(O)c1cccc2ccccc12)c1ccc(OC(F)(F)F)cc1 (configuration not stated)	none
COc1ccc(OCC(=O)Nc2ccc3c(c2)N(C(=O)C(C)(C)C)CC3)cc1	none
COc1ccc(C(=O)NCCC2=CCCCC2)cc1	none
Cc1noc(C2CN(C(=O)/C=C/c3ccc4c(c3)OCO4)C2)n1	none
Cc1ccc(C)c(Cn2c(=O)c3c(nc4oc(-c5ccc(F)cc5)cn43)n(C)c2=O)c1	none (no result: GIRK2 act)
O=C(NCC1CCN(C2CCCC2)CC1)c1ccc(Cl)cc1	none (no result: GIRK2 act)
COc1ccc(-c2ccc(=O)n(CCNC(=O)c3ccc(S(=O)(=O)N4CCCCC4)cc3)n2)cc1	AMPAR-TARP mod active (no result: GIRK2 act)
COc1ccccc1C1(CNC(=O)Nc2cccc(C(F)(F)F)c2)CCOCC1	none
O=C(Cc1cc(-c2ccc3c(c2)OCO3)on1)NCc1cccs1	none
C=CCN1C(=O)/C(=C\C=C2/SCCN2C)SC1=S	AMPAR-TARP mod active (no result: GIRK2 act)
CC(=O)c1sc2nc(-c3ccco3)c3c(c2c1N)CCCC3	AMPAR-TARP mod active (no result: GIRK2 act)
CCOc1ccc(-n2nnnc2CN2CCN(C(=O)c3c(C)noc3C)CC2)cc1	none
C=CCNC(=O)Cn1cc(OC)c(=O)cc1CSc1ccccc1	none
CCOc1ccccc1NC(=O)Cn1c(=O)n(C(C)C)c(=O)c2nscc21	AMPAR-TARP mod active
O=C(C1CCCCC1)N1CCN(c2ccc(-c3ccncc3)nn2)CC1	none
COc1ccc2nc(-c3ccc(C)c(NS(=O)(=O)c4cc(C)ccc4OC)c3)cn2n1	none (no result: AMPAR-TARP mod)
CC(=O)C(C)n1c(-c2ccccc2)cn2c3c(=O)n(C)c(=O)n(C)c3nc12 (configuration not stated)	none
CCC(=O)Nc1ccc(N2CCCCC2=O)c(OC)c1	AMPAR-TARP mod active (no result: GIRK2 act)
CC(C)c1ccc(S(=O)(=O)NCC2CCN(C3CCCC3)CC2)cc1	AMPAR-TARP mod active (no result: GIRK2 act)
COc1ccc(-c2ccc(OCCNS(=O)(=O)c3cc(C)c(OC)cc3C)nn2)cc1	none
NS(=O)(=O)c1ccc(NC(=O)CCCn2nc(-c3ccco3)ccc2=O)cc1	none (no result: AMPAR-TARP mod)
COc1ccc(Cl)cc1NC(=O)Nc1ccc2c(c1)CN(C(=O)C1CC1)CC2	none
O=C(c1ccccc1C(F)(F)F)N1CCC2(CC1)NC(=O)N(Cc1ccc(F)cc1)C2=O	none
COc1ccc(CCS(=O)(=O)NCC2CCN(C3CCCC3)CC2)cc1	AMPAR-TARP mod active
CC(=O)Nc1ccc2nc(NC(=O)c3ccnn3C)sc2c1	none
CC(C)(C)N1CC(c2nc3ccccc3n2Cc2ccccc2Cl)CC1=O (configuration not stated)	AMPAR-TARP mod active (no result: GIRK2 act)
O=S(=O)(NCC#CCN1CCc2ccccc2C1)c1ccc2ccccc2c1	none
CC(C(=O)Nc1nc2ccccc2s1)N1C(=O)c2ccccc2S1(=O)=O (configuration not stated)	AMPAR-TARP mod active (no result: GIRK2 act)
CCOc1ccccc1NC(=O)CSc1nnnn1-c1ccccc1C(F)(F)F	none
NC(=O)CSc1nc(-c2ccccc2)c(NC(=O)c2cccs2)s1	none
CCn1nnc2c(Nc3ccc(OC(F)(F)F)cc3)ncnc21	none
CCn1c(SCc2nc(-c3ccc(OC)c(OC)c3)no2)nc2ccccc2c1=O	AMPAR-TARP mod active (no result: GIRK2 act)
O=C(CCCCn1c(=O)[nH]c2ccccc2c1=O)NC1CCCCC1	none
CN1CCN(c2nc3c(c(=O)n(C)c(=O)n3C)n2CC(O)COc2ccccc2)CC1 (configuration not stated)	AMPAR-TARP mod active (no result: GIRK2 act)
Cc1cc(C)c(S(=O)(=O)n2nc(C)c(C)c2C)c(C)c1	AMPAR-TARP mod active (no result: GIRK2 act)
CC(Oc1ccccc1F)C(=O)N1CCN(c2ccc3nnc(-c4ccco4)n3n2)CC1 (configuration not stated)	AMPAR-TARP mod active
CCCC(=O)Nc1cc(C(=O)N2CCCCCC2)cn(C)c1=O	none (no result: GIRK2 act)
Cc1ccc(S(=O)(=O)CCCC(=O)Nc2ccccc2Oc2ccccc2)cc1	AMPAR-TARP mod active
COC(=O)NCCc1nc2ccccc2[nH]1	none (no result: GIRK2 act)
COc1cc(/C=C2\SC(=S)N(c3ccc4c(c3)OCO4)C2=O)cc(OC)c1OC	none (no result: GIRK2 act)
O=C(NC1CCCCCC1)C1CCC(Cn2c(=S)[nH]c3ccccc3c2=O)CC1 (configuration not stated)	none
COc1nn(C)cc1C(=O)NCc1n[nH]c(=O)c2ccccc12	AMPAR-TARP mod active
CC(=O)C(C)n1c(=O)c2c(nc3n(C4CCCCC4)c(C)cn23)n(C)c1=O (configuration not stated)	none (no result: GIRK2 act)
O=C(Nc1ccc2c(c1)OCO2)N1CCN(c2ccc3nncn3n2)CC1	none
CC(=O)c1sc(NC(=O)c2ccc(S(=O)(=O)C(C)C)cc2)nc1C	AMPAR-TARP mod active (no result: GIRK2 act)
O=C1CCCCN1c1cccc(NS(=O)(=O)c2cc(Cl)ccc2Cl)c1	none
COc1ccc(CNC(=O)NCC(O)c2sccc2C)cc1OC (configuration not stated)	none
Cc1nc(C)c(C(=O)N2CCN(c3ccc4nnc(-c5ccco5)n4n3)CC2)s1	none
Cn1c(=O)c2c(nc(N=Nc3c(O)[nH]c4ccccc34)n2Cc2ccccc2)n(C)c1=O	none (no result: GIRK2 act)
O=C(Nc1c(Cl)cccc1Cl)C1CCCCC1	AMPAR-TARP mod active (no result: GIRK2 act)
Cc1ccc([N+](=O)[O-])cc1S(=O)(=O)Nc1cccc(-c2ccc(=O)n(C)n2)c1	none
CCOc1ccc(S(=O)(=O)Nc2cccc(C)n2)c(C)c1C	none (no result: AMPAR-TARP mod)
O=C(Nc1nc(-c2ccncc2)cs1)C1CCCN(S(=O)(=O)c2cccs2)C1 (configuration not stated)	none (no result: GIRK2 act)
CCOc1cn(-c2ccc(F)cc2)nc1C(=O)NC1CCCCC1C (configuration not stated)	AMPAR-TARP mod active
Cc1cccc(OCC(O)Cn2c(N3CCN(c4ccccc4)CC3)nc3c2c(=O)n(C)c(=O)n3C)c1 (configuration not stated)	none (no result: GIRK2 act)
COCCn1c(=NC(=O)CS(=O)(=O)c2ccc(OC)cc2)sc2cc(F)cc(F)c21	none
COc1ccc(CCC(=O)Nc2cccc(-n3c(C)nc4ccccc4c3=O)c2)cc1	AMPAR-TARP mod active (no result: GIRK2 act)
CCOc1ccc(-n2nnnc2CN2CCN(C(=O)c3cccs3)CC2)cc1	none
COc1ccc(-c2csc(NC(=O)c3ccc(S(=O)(=O)C(C)C)cc3)n2)cc1OC	none (no result: GIRK2 act)
CSc1ccccc1C(=O)NCc1n[nH]c(=O)c2ccccc12	none
